Test results as given in PubChem BioAssay (NCI).
The panel holds about 83,000 compounds, 20% with a hit somewhere; the sample as a whole holds those more often.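 96-well plates, one dose, 48 hours. Percent growth reported; active if below 10.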 A number with no mark means an inactive call. Active and inactive are the calls of the source.

Tests used:
Assay in all cases: NCI-60 one-dose screen, 48 h (100 = growth as untreated, 0 = no growth, -100 = all killed)
[1] = test system: NCI-H23 lung; details: 10 µM unless noted
[2] = test system: NCI-H226 lung; details: 10 µM unless noted
[3] = test system: NCI-H322M lung; details: 10 µM unless noted
[4] = test system: NCI-H460 lung; details: 10 µM unless noted
[5] = test system: HOP-92 NSCLC; details: 10 µM unless noted
[6] = test system: A549/ATCC NSCLC; details: 10 µM unless noted
[7] = test system: 786-0 renal; details: 10 µM unless noted
[8] = test system: COLO 205 colon; details: 10 µM unless noted
[9] = test system: DU-145 prostate; details: 10 µM unless noted
[10] = test system: K-562 leukemia; details: 10 µM unless noted
[11] = test system: MALME-3M melanoma; details: 10 µM unless noted
[12] = test system: MDA-MB-231 breast; details: 10 µM unless noted
[13] = test system: RXF 393 renal; details: 10 µM unless noted
[14] = test system: SF-268 CNS; details: 10 µM unless noted
[15] = test system: SF-295 CNS; details: 10 µM unless noted
[16] = test system: SF-539 CNS; details: 10 µM unless noted
[17] = test system: UACC-257 melanoma; details: 10 µM unless noted
[18] = test system: M14 melanoma; details: 10 µM unless noted
[19] = test system: HOP-62 NSCLC; details: 10 µM unless noted
[20] = test system: NCI-H522 lung; details: 10 µM

Structure (SMILES): O=C1C(=O)/C(=C/c2ccccc2)CCCCCC/C1=C/c1ccccc1
- growth [1]: 42.3%
- growth [2]: 101%
- growth [3]: 94.5%
- growth [4]: 90.4%
- growth [5]: 90.3%
- growth [6]: 86.1%
- growth [7]: 86.6%
- growth [8]: 99.6%
- growth [9]: 64.6%
- growth [10]: 4.05% (active)
- growth [11]: 90.9%
- growth [12]: 96.2%
- growth [13]: -11.6% (active)
- growth [14]: 60.6%
- growth [15]: 76.5%
- growth [16]: 103%
- growth [17]: 75.3%
- growth [18]: 50%

Structure (SMILES): O=Cc1ncc(-c2ccc(C(F)(F)F)cc2)c(NC2CCCCCC2)n1
- growth [1]: -73.1% [100 µM] (active)
- growth [2]: 28.2% [100 µM]
- growth [3]: -5.95% [100 µM] (active)
- growth [4]: -51.3% [100 µM] (active)
- growth [5]: -95.4% [100 µM] (active)
- growth [6]: -79.2% [100 µM] (active)
- growth [7]: -82.1% [100 µM] (active)
- growth [8]: -60.5% [100 µM] (active)
- growth [9]: -92.9% [100 µM] (active)
- growth [10]: -50.2% [100 µM] (active)
- growth [11]: -92% [100 µM] (active)
- growth [12]: -87.8% [100 µM] (active)
- growth [13]: -80.2% [100 µM] (active)
- growth [14]: -83.9% [100 µM] (active)
- growth [15]: -86.3% [100 µM] (active)
- growth [16]: -96.8% [100 µM] (active)
- growth [17]: -92% [100 µM] (active)
- growth [18]: -91.6% [100 µM] (active)

Structure (SMILES): CCCn1c(N)c(C(=O)CNc2ccc(I)cc2)c(=O)[nH]c1=O
- growth [1]: 89.8%
- growth [2]: 62.7%
- growth [19]: 54.9%
- growth [4]: 28.6%
- growth [5]: 95.4%
- growth [20]: 50.9%
- growth [7]: 47.1%
- growth [8]: 75.5%
- growth [9]: 57.3%
- growth [10]: 43.5%
- growth [11]: 80.7%
- growth [12]: 67.5%
- growth [14]: 46.1%
- growth [15]: 54.2%
- growth [16]: 57.5%
- growth [17]: 72.1%
- growth [18]: 56.2%

Structure (SMILES): N#Cc1c(-c2ccccc2)cc(-c2ccccc2)n(CCCC(=O)O)c1=O
- growth [1]: 91.3%
- growth [2]: 101%
- growth [19]: 85.1%
- growth [4]: 103%
- growth [5]: 119%
- growth [6]: 92%
- growth [7]: 99.6%
- growth [8]: 109%
- growth [9]: 111%
- growth [10]: 94.1%
- growth [11]: 96.5%
- growth [12]: 94.9%
- growth [13]: 91.5%
- growth [14]: 102%
- growth [15]: 93.2%
- growth [16]: 102%
- growth [17]: 96.5%
- growth [18]: 96%

Structure (SMILES): Oc1ccc(/C=N/Nc2nc3ccccc3s2)c(O)c1
- growth [1]: 56.8%
- growth [2]: 45%
- growth [19]: 26.7%
- growth [4]: 10.9%
- growth [5]: 62.8%
- growth [6]: 18%
- growth [7]: 38.3%
- growth [8]: 89.3%
- growth [9]: 32.4%
- growth [10]: 30%
- growth [11]: 52.4%
- growth [12]: 41.9%
- growth [13]: 53.9%
- growth [14]: 21.6%
- growth [15]: 36.4%
- growth [16]: 34.5%
- growth [17]: 37.4%
- growth [18]: 27.1%

Structure (SMILES): Cc1ccc2nc(-c3ccc(N(C)C)c(Br)c3)cn2c1
- growth [1]: 92%
- growth [2]: 98.4%
- growth [19]: 93.4%
- growth [4]: 40.3%
- growth [5]: 126%
- growth [6]: 98.9%
- growth [7]: 87.8%
- growth [8]: 89.3%
- growth [9]: 93.7%
- growth [10]: 29%
- growth [11]: 116%
- growth [12]: 92.9%
- growth [13]: 62.8%
- growth [14]: 78.2%
- growth [15]: 90.5%
- growth [16]: 65.9%
- growth [17]: 90.7%
- growth [18]: 78.6%

Structure (SMILES): CCSCC1CC(O)(c2ccccc2)C(c2ccccc2)C(c2ccc(Cl)cc2)O1 (configuration not stated)
- growth [1]: 14.7%
- growth [2]: -1.26% (active)
- growth [19]: 16.4%
- growth [4]: -45.8% (active)
- growth [5]: -3.51% (active)
- growth [6]: -23.1% (active)
- growth [7]: 3.26% (active)
- growth [8]: -100% (active)
- growth [9]: 18.2%
- growth [11]: -34.7% (active)
- growth [12]: -26% (active)
- growth [13]: -30.9% (active)
- growth [14]: 17.3%
- growth [15]: -54.1% (active)
- growth [16]: -16.4% (active)
- growth [17]: -11.5% (active)
- growth [18]: 14.3%

Structure (SMILES): O=C(Nc1cccc(Cl)c1)Nc1cccc(Cl)c1
- growth [1]: 35.8%
- growth [2]: 81.1%
- growth [19]: 88.2%
- growth [4]: 52%
- growth [5]: 87.6%
- growth [6]: 52.4%
- growth [7]: 77.1%
- growth [8]: 89.2%
- growth [9]: 78.6%
- growth [10]: 19.6%
- growth [11]: 68.1%
- growth [12]: 85.3%
- growth [13]: 132%
- growth [14]: 88.6%
- growth [15]: 24.8%
- growth [16]: 91.4%
- growth [17]: 105%
- growth [18]: 75.7%
